Data published in PubChem BioAssay (NCI).
The panel holds about 83,000 compounds, 20% with a hit somewhere; the sample as a whole holds those more often.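 Percent growth is the endpoint: 0 to 100 indicates growth inhibition (40 means 60% inhibition), 0 means no net growth, and negative values indicate cell death.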 Active and inactive are the calls of the source. How the source made its calls: active means growth percent below 10; inactive means the rest.

The compounds below were run on RPMI-8226 leukemia (assay: NCI-60 one-dose screen, 48 h (100 = growth as untreated, 0 = no growth, -100 = all killed)). Conditions: 10 µM.

Row | Compound | growth
1 | CC(=O)OC/C=C(/C)C[P+](c1ccccc1)(c1ccccc1)c1ccccc1 | 0.0221% (active)
2 | CCOC(=O)c1cc(C(=O)c2cc(OC)cc(OC)c2)n2ncc3ccccc3c12 | 33% (inactive)
3 | C=CCN(CC=C)C(=O)[C@H](CC)[C@@H]1CC[C@@H](C)[C@@H]([C@H](C)[C@@H](O)[C@@H](C)C(=O)[C@H](CC)C2O[C@]3(C=CC(=O)[C@]4(CC[C@@](C)([C@H]5CC[C@](O)(CC)[C@H](C)O5)O4)O3)[C@H](C)C[C@@H]2C)O1 (some centres not stated) | -23% (active)
4 | Cc1c2c(nn1C(=O)c1nn(-c3ccc(Cl)cc3)cc1O)-c1ccccc1CC2 | -35.3% (active)
5 | O=C(CCn1cnc2c(cc(-c3ccccc3)n2-c2ccccc2)c1=O)Nc1ccc(F)cc1 | 79.3% (inactive)
6 | COc1ccc(-c2onc(N)c2-c2cc(OC)c3c(c2)OCO3)cc1 | 26.7% (inactive)
7 | CCOC(=O)c1cc(C(=O)c2cc(OC)c(OC)c(OC)c2)n2c1ccc1c3cccnc3ccc12 | 61.8% (inactive)
8 | COc1cc(NC(=O)Nc2cnc(Nc3ccc(N4CCOCC4)cc3)nc2Oc2cccc(OC)c2)cc(OC)c1 | 53.3% (inactive)
9 | CN(C)c1ccc(/C=N/NC(=O)c2ccccc2Nc2cccc(C(F)(F)F)c2)cc1 | 76.8% (inactive)
10 | N#CC1=C(N)Oc2cc(N)ccc2C1c1cccnc1 (configuration not stated) | 106% (inactive)
11 | COc1cc(C2CC(c3ccccc3)=NN2C(C)=O)cc(OC)c1OC (configuration not stated) | 81.7% (inactive)
12 | O=C(/C=C/C=C/c1c(C2CC2)nc2ccccc2c1-c1ccc(F)cc1)c1cccs1 | -26.6% (active)
13 | CC(C)N(CCOc1ccc(-c2nc3sccn3c2-c2ccnc(S(C)(=O)=O)n2)cc1)C(C)C | 71.2% (inactive)
14 | O=C(Nc1nc(-c2ccccc2)nc2c1sc(=S)n2-c1ccccc1)C(F)(F)F | 88.5% (inactive)
15 | O=C(CSc1nnc(-c2ccc(Cl)cc2)o1)Nc1ccc(C(=O)/C=C/c2ccc(Cl)cc2)cc1 | 92.5% (inactive)
16 | C=CCn1c(SCC(=O)Nc2ccc(C(=O)/C=C/c3ccc(OC)cc3)cc2)nnc1-c1ccc(OC)c(OC)c1 | 34.3% (inactive)
17 | CN1CCN(CC(=O)Nc2cccc(-n3cc(-c4ccncc4)c(-c4ccc(Cl)c(O)c4)n3)c2)CC1 | 15.9% (inactive)
18 | Cc1nn(-c2ccc(-c3ccc(OC(F)(F)F)cc3)cc2)c2nc(Cc3ccccc3)nc(N)c12 | 92.1% (inactive)
19 | C=C(C)[C@@H]1CC[C@]2(COCCC#N)CC[C@]3(C)[C@H](CC[C@@H]4[C@@]5(C)Cc6c([nH]c7ccccc67)C(C)(C)[C@@H]5CC[C@]43C)[C@@H]12 | 86.1% (inactive)
20 | CC(=O)[C@H]1CC[C@]2(C)[C@@H]1CC[C@@H]1[C@@]3(C)CC(CCC#N)(CCC#N)C(=O)C(C)(C)[C@@H]3CC[C@]12C | 107% (inactive)
21 | O=C1c2ccccc2C(=O)c2c1ccc(C(Br)Br)c2Cl | -15.5% (active)
22 | Clc1ccc(/C=C2\CCCC3C2=Nc2ccccc2NC3c2ccc(Cl)cc2)cc1 (configuration not stated) | -16% (active)
23 | Cc1ccc(/C=C/C(=O)C(=O)/C=C/c2ccc(C)cc2)cc1 | 45.2% (inactive)
24 | CCn1c(SC/C(=N/O)c2ccccc2)nnc1-c1ccccc1 | 89.7% (inactive)
25 | Cc1cc(SCc2ccccc2)nc(N)n1 | 105% (inactive)
26 | COc1cc2cc(Oc3ccc(NC(=O)Nc4ccc(Cl)c(C(F)(F)F)c4)cc3)c(C)nc2cc1OC | -26.4% (active)
27 | C[n+]1c2ccccc2nc2ccccc21 | -17.2% (active)

The compounds below were run on OVCAR-8 ovarian in the same assay as above. Conditions: 10 µM.

Row | Compound | growth
28 | CC(=O)OC/C=C(/C)C[P+](c1ccccc1)(c1ccccc1)c1ccccc1 | 35% (inactive)
29 | CCOC(=O)c1cc(C(=O)c2cc(OC)cc(OC)c2)n2ncc3ccccc3c12 | 34.4% (inactive)
30 | C=CCN(CC=C)C(=O)[C@H](CC)[C@@H]1CC[C@@H](C)[C@@H]([C@H](C)[C@@H](O)[C@@H](C)C(=O)[C@H](CC)C2O[C@]3(C=CC(=O)[C@]4(CC[C@@](C)([C@H]5CC[C@](O)(CC)[C@H](C)O5)O4)O3)[C@H](C)C[C@@H]2C)O1 (some centres not stated) | 32.4% (inactive)
31 | Cc1c2c(nn1C(=O)c1nn(-c3ccc(Cl)cc3)cc1O)-c1ccccc1CC2 | 6.41% (active)
32 | O=C(CCn1cnc2c(cc(-c3ccccc3)n2-c2ccccc2)c1=O)Nc1ccc(F)cc1 | 54% (inactive)
33 | COc1ccc(-c2onc(N)c2-c2cc(OC)c3c(c2)OCO3)cc1 | 39.3% (inactive)
34 | CCCN(CCC)C(=O)[C@H](CC)[C@@H]1CC[C@@H](C)[C@@H]([C@H](C)[C@@H](O)[C@@H](C)C(=O)[C@H](CC)C2O[C@]3(C=C[C@@H](O)[C@]4(CC[C@@](C)([C@H]5CC[C@](O)(CC)[C@H](C)O5)O4)O3)[C@H](C)C[C@@H]2C)O1 (some centres not stated) | 15% (inactive)
35 | CCOC(=O)c1cc(C(=O)c2cc(OC)c(OC)c(OC)c2)n2c1ccc1c3cccnc3ccc12 | 56.2% (inactive)
36 | COc1cc(NC(=O)Nc2cnc(Nc3ccc(N4CCOCC4)cc3)nc2Oc2cccc(OC)c2)cc(OC)c1 | -10.8% (active)
37 | Fc1ccc2[nH]cc(-c3nc(-c4ccsc4)cs3)c2c1 | 94.4% (inactive)
38 | IC(I)I | 107% (inactive)
39 | Cc1ccc(-n2c(C)nn3c(=O)c4c5c(sc4nc23)CN(C)CC5)cc1 | 103% (inactive)
40 | CN(C)c1ccc(/C=N/NC(=O)c2ccccc2Nc2cccc(C(F)(F)F)c2)cc1 | 99.6% (inactive)
41 | N#CC1=C(N)Oc2cc(N)ccc2C1c1cccnc1 (configuration not stated) | 106% (inactive)
42 | O=C(CCCCNC(=O)c1nc(-c2ccccc2)n(-c2ccccc2)n1)NO | 51% (inactive)
43 | COc1ccc(-c2cc(-c3ccc(OC)c(OC)c3)nc(SCCCC(=O)NO)n2)cc1 | 10.4% (inactive)
44 | COc1cc(C2CC(c3ccccc3)=NN2C(C)=O)cc(OC)c1OC (configuration not stated) | 51.2% (inactive)
45 | O=C(/C=C/C=C/c1c(C2CC2)nc2ccccc2c1-c1ccc(F)cc1)c1cccs1 | 18.1% (inactive)
46 | CC(C)N(CCOc1ccc(-c2nc3sccn3c2-c2ccnc(S(C)(=O)=O)n2)cc1)C(C)C | 90.6% (inactive)
47 | O=C(Nc1nc(-c2ccccc2)nc2c1sc(=S)n2-c1ccccc1)C(F)(F)F | 86.6% (inactive)

Row | Compound | growth
48 | O=C(CSc1nnc(-c2ccc(Cl)cc2)o1)Nc1ccc(C(=O)/C=C/c2ccc(Cl)cc2)cc1 | 100% (inactive)
49 | C=CCn1c(SCC(=O)Nc2ccc(C(=O)/C=C/c3ccc(OC)cc3)cc2)nnc1-c1ccc(OC)c(OC)c1 | 79.8% (inactive)
50 | CN1CCN(CC(=O)Nc2cccc(-n3cc(-c4ccncc4)c(-c4ccc(Cl)c(O)c4)n3)c2)CC1 | 57.2% (inactive)
51 | CCc1ccc(C2=NN(c3ccc(S(C)(=O)=O)cc3)C(=O)CC2)cc1 | 39.1% (inactive)
52 | Cc1nn(-c2ccc(-c3ccc(OC(F)(F)F)cc3)cc2)c2nc(Cc3ccccc3)nc(N)c12 | 33% (inactive)
53 | Cn1c2ccccc2c2c3[nH][nH]c(=O)c3c3c4ccccc4[nH]c3c21 | 33.1% (inactive)
54 | CC[C@H]1OC(=O)[C@H](C)[C@@H](O[C@H]2C[C@@](C)(OC)[C@@H](O)[C@H](C)O2)[C@H](C)[C@@H](O[C@@H]2O[C@H](C)C[C@H](N(C)C)[C@H]2O)[C@](C)(OC)C/C(C)=C2/O[C@@]1(C)C=C2C | 78.5% (inactive)
55 | C=C(C)[C@@H]1CC[C@]2(COCCC#N)CC[C@]3(C)[C@H](CC[C@@H]4[C@@]5(C)Cc6c([nH]c7ccccc67)C(C)(C)[C@@H]5CC[C@]43C)[C@@H]12 | 107% (inactive)
56 | CC(=O)[C@H]1CC[C@]2(C)[C@@H]1CC[C@@H]1[C@@]3(C)CC(CCC#N)(CCC#N)C(=O)C(C)(C)[C@@H]3CC[C@]12C | 106% (inactive)
57 | O=C1c2ccccc2C(=O)c2c1ccc(C(Br)Br)c2Cl | 17.1% (inactive)
58 | Clc1ccc(/C=C2\CCCC3C2=Nc2ccccc2NC3c2ccc(Cl)cc2)cc1 (configuration not stated) | 65.8% (inactive)
59 | Cc1ccc(/C=C/C(=O)C(=O)/C=C/c2ccc(C)cc2)cc1 | 109% (inactive)
60 | O=C(Nc1ccccc1)Nc1ncnc2c1ncn2-c1ccccc1 | 55.3% (inactive)
61 | CCn1c(SC/C(=N/O)c2ccccc2)nnc1-c1ccccc1 | 111% (inactive)
62 | Cc1cc(SCc2ccccc2)nc(N)n1 | 105% (inactive)
63 | COc1cc2cc(Oc3ccc(NC(=O)Nc4ccc(Cl)c(C(F)(F)F)c4)cc3)c(C)nc2cc1OC | 7.34% (active)
64 | CCCCCCCCCCCCCCCCCC[n+]1ccc2c(C)c3c(c(C)c2c1)c1cc(O)ccc1n3CC | 7.3% (active)
65 | CN1CCc2c(sc3nc4n(-c5ccc(Cl)cc5)cnn4c(=O)c23)C1 | 100% (inactive)
66 | CN1CCc2c(sc3nc4n(-c5ccc(Cl)cc5)c(=O)[nH]n4c(=O)c23)C1 | 93% (inactive)
67 | C[n+]1c2ccccc2nc2ccccc21 | 10.3% (inactive)
